Experimental findings from PubChem BioAssay AID1851 (National Center for Advancing Translational Sciences (NCATS), 2009) are described below.

“And” between values parts separate entries of the source, which are not always exact repeats. Equal entries are not always repeated. The whole screen tested about 16,000 compounds, of which about 4,000 (25%) were called active. Roughly 26% stayed inconclusive and do not appear here. Only a sample is shown. Unmarked numbers belong to inactive results. The call rests on the fitted dose curve; in most records, active means well fitted curve in the direction sought with a large enough effect; inconclusive means small, poorly fitted or top-dose-only effect, or effect the other way; inactive means no such curve, though single readings can be large or run the other way.
On the % scale 0 is the no-effect control and ±100 the full control effect.

Sequence of Cytochrome P450 2C9 (Homo sapiens) (P11712 whole entry, looked up): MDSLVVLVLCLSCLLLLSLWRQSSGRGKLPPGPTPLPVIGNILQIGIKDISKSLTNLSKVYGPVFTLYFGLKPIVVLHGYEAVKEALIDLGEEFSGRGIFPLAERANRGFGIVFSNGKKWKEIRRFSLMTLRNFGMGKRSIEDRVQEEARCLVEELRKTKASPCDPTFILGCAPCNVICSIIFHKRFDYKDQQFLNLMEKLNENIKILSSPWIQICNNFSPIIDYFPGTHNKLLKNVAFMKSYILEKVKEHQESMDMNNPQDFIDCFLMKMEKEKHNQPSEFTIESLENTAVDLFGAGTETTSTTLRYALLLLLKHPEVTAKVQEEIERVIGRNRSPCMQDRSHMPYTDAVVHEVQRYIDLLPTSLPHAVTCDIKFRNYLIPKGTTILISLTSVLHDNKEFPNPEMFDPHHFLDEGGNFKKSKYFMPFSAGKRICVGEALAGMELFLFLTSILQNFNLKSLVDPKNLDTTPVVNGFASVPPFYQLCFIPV

This experiment has as its target Cytochrome P450 2C9 (Homo sapiens) (UniProt P11712). Put plainly: Cytochrome panel assay with activity outcomes. As to conditions: recombinant CYP, pro-luciferin dealkylation, luminescence, p450-cyp2c9; series mostly up to 57.1 µM.
In general, AC50 refers to the concentration giving half of the maximal activity seen. With `C#CCn1c(S(=O)(=O)Cc2ccc(OC)cc2)nc(-c2ccccc2)c1-c1ccccc1`, the half-maximal activity concentration (AC50) was 2.82 µM (active).

Regarding `Cc1ccc(NC(=O)CN(C)C(=O)CSc2n[nH]c(N)n2)cc1`, the AC50 entry was “inactive”. The same measure, in the same setting: then `Cc1ccc(-n2ccnc2SCC(=O)N(CC(C)C)C2CCS(=O)(=O)C2)c(C)c1` (stereo not drawn), with 14.1 µM (active); and `CC(=O)Nc1ccc(S(=O)(=O)NC(CC(=O)NCCCN2CCOCC2)C(C)C)cc1` (stereo not drawn), with “inactive”; and `COc1ccc(-c2cc(C(=O)Nc3cnn(Cc4ccccc4C)c3)no2)cc1OC`, with “inactive”. For the compound `COc1ccc(C(=O)N2CCC3(CCN(C(=O)Nc4cccc(F)c4)CC3)CC2)cc1`, the AC50 entry was “inactive”.

As to `COC(=O)c1cc2n(n1)CCN(Cc1ccccc1F)C2=O`, the concentration at half-maximal activity (AC50) is 10 µM (active). On the same count and under the same terms, as for `Cc1cc(C)nc(NC(=O)CCCC(=O)O)c1`, the entry is “inactive”; as for `CCCCN(CC)Cc1ccc(CNC(=O)Nc2ccc(OC)cc2OC)o1`, “inactive”; as for `Cc1c(NC(=O)CSc2nnc3c4ccccc4n(CCc4ccccc4)c3n2)c(=O)n(-c2ccccc2)n1C`, 0.708 µM (active). Same read-out and setting: as for `O=[N+]([O-])c1ccc(N2CCCCC2)c(Cl)c1N1CCCCC1`, the figure is 2.24 µM (active). Turning to `O=S(=O)(c1cnccc1N1CCN(/N=C/c2ccccc2)CC1)N1CCCCC1`, the concentration at half-maximal activity (AC50) is 17.8 µM (active). In the case of `CN1CCN(c2ncc3nc(-c4ccccc4)c(=O)n(CCc4ccccc4)c3n2)CC1`, the AC50 is 3.16 µM (active). Same read-out and setting: as for `Cc1ccc(C2=C(Cl)C(=O)C(c3ccc(C)cc3)=C(Cl)C2=O)cc1`, the figure is 1.58 µM (active).

As for `CCN1CCN(c2cc(=O)n(-c3cc(Cl)ccc3C)c(=O)[nH]2)CC1`, the AC50 entry was “inactive”. Same read-out and setting: as for `C[C@@H]1CCN=C(N)S1`, the entry is “inactive”. The same measure, in the same setting: then `CCCCOC(=O)Nc1nc2ccccc2s1`, with “inactive”. With `CC(=O)[C@H](C(=N)C#N)C(=O)Nc1ccccc1`, the activity, negative = inhibition was 10.8% [at 11.4 µM]. With `COc1c2c(nc3ccccc13)O[C@H]([C@@](C)(O)CO)C2`, the activity, negative = inhibition is 6.33% [at 25.6 µM]. Consider `N[C@H](C(=O)N[C@@H]1C(=O)N2C(C(=O)O)=C(Cl)CS[C@@H]12)c1ccccc1`, for which the AC50 result was “inactive”. For the compound `N#Cc1ccccc1-c1ccc2ncnc(NCCN3CCOCC3)c2c1`, the activity, negative = inhibition is 2.09% [at 2.29 µM].

As for `O=C(O)CNC(=O)[C@@H](CS)Cc1ccccc1`, the activity, negative = inhibition is 11.8% [at 25.6 µM]. The same measure, in the same setting: as for `O=C(Nc1cccc(Cl)c1)Nn1cnnc1`, the figure is 8% [at 11.4 µM]; as for `COc1cccc(-c2nc(NCc3cnc(C)cn3)c3ccccc3n2)c1`, 0.563% [at 2.29 µM].

Turning to `CN(C)C(=O)c1ccc(-c2nc(NCc3cccnc3)c3ccccc3n2)cc1`, the activity, negative = inhibition is 8.86% [at 2.29 µM]. For the compound `CCOc1c2ccc(C(=O)NCc3ccc(OC(F)(F)F)cc3)cc2nn1C`, the half-maximal activity concentration (AC50) was 15.8 µM (active).

For the compound `COc1ccccc1CNc1nc(-c2cccnc2)nc2ccccc12`, the AC50 is 1 µM (active). Same read-out and setting: as for `CNCCC=C1c2ccccc2CCc2ccccc21`, the entry is “inactive”; as for `Cc1nonc1NC(=O)OCCN1CCOC1=O`, “inactive”. Still for that read-out and setting: as for `COc1ccc([C@@H](Nc2ncccn2)c2cc3c(cc2O)OCO3)cc1`, the figure is 3.16 µM (active).

Take `COc1ccccc1CNc1ncncc1-c1ccccc1C(F)(F)F`: the activity, negative = inhibition was -18.6% [at 2.29 µM]. With `O=C1CC[C@](CCc2nc3ccccc3[nH]2)(c2ccccc2)C(=O)N1`, the activity, negative = inhibition was -12.8% [at 11.4 µM].

On to `CCCCC(=O)Nc1nnc(SCC(=O)NC2CCCC2)s1`, for which the AC50 entry is “inactive”. For the compound `CCNC(=S)NNC(=O)c1cc(C)on1`, the AC50 result is “inactive”.

As to `CCOC(=O)c1c(CC(C)C)csc1NC=O`, the concentration at half-maximal activity (AC50) is 10 µM (active). On the same count and under the same terms, as for `Cc1ccc(CONC(=O)/N=C/N(C)C)cc1`, the entry is “inactive”. The same measure, in the same setting: as for `Nc1ccc(CCNc2ncnc3c2ncn3[C@@H]2O[C@@H](CO)[C@H](O)[C@@H]2O)cc1`, the entry is “inactive”; as for `Cc1ccc(CCN2CC(C(=O)NCCCN(C)Cc3ccccc3)CC2=O)cc1` (stereo not drawn), “inactive”. On the same count and under the same terms, as for `COc1ccc2cc(CCC(C)=O)ccc2c1`, the entry is “inactive”; as for `CC(C)c1ccc(CN(C(=O)C2COc3ccccc3O2)C2CCS(=O)(=O)C2)cc1` (stereo not drawn), 11.2 µM (active).

Turning to `COCCNC(=O)c1onc(CSc2ccccc2F)c1C(=O)O`, the concentration at half-maximal activity (AC50) is 15.8 µM (active). Consider `N[C@H](CCCC(=O)O)C(=O)O`, for which the AC50 result is “inactive”. Still for that read-out and setting: then `COc1ccc(-n2c(=O)c(-c3cccs3)nc3cncnc32)cc1`, with “inactive”. The same measure, in the same setting: as for `COC(=O)C(Cc1ccc(OC(=O)c2ccc(C(F)(F)F)cc2)cc1)N1Cc2ccccc2C1=O` (stereo not drawn), the figure is 8.91 µM (active). Same read-out and setting: then `O=C(O)CONC(=O)c1cc(OCC(F)(F)F)ccc1OCC(F)(F)F`, with “inactive”; and `CC(C)C(=O)Nc1ccc(Sc2ccc(F)cc2)cc1`, with 14.1 µM (active); and `Cc1ccc(-c2nnc(-c3ccc(NC(=O)c4cccs4)cc3)o2)cc1`, with 5.01 µM (active). `CN(C(=O)CN(CCO)CC(=O)N(C)C(C)(C)Cc1ccccc1)C(C)(C)Cc1ccccc1`: the AC50 result was “inactive”.

With `CN1CCN(c2ncc3nc(-c4ccc(F)cc4)c(=O)n(C4CC4)c3n2)CC1`, the half-maximal activity concentration (AC50) is 12.6 µM (active).

Turning to `O=C1C[C@@H](O)[C@@H](O)[C@H]2[C@@H]3C(=O)N(C4CCCCC4)C(=O)[C@@H]3CC[C@H]12`, the activity, negative = inhibition is 14.6% [at 11.4 µM] and -0.457% [at 11.4 µM] and -8.99% [at 11.4 µM]. The same measure, in the same setting: then `S=C1NCN2CCN(CC2)CNC(=S)C(=S)NCN2CCN(CC2)CNC1=S`, with -2.75% [at 11.4 µM]. As for `COCCn1c(=O)c(-c2cccc(F)c2)nc2cncnc21`, the AC50 entry was “inactive”. On the same count and under the same terms, as for `CCOC(=O)c1cnc2ccc(C)cc2c1Sc1ccccc1C(=O)OC`, the figure is 1.41 µM (active); as for `COC(=O)[C@H]1C[C@@H]1[C@H](NC(=O)c1cnccn1)c1ccccc1`, “inactive”. Same read-out and setting: then `CCCCOc1ccc(C(=O)N/C(=C\c2ccc(OC)cc2)C(=O)OCc2ccco2)cc1`, with 2.82 µM (active). Still for that read-out and setting: then `COc1ccc(NC(=O)CC#N)cc1OC`, with “inactive”; and `O=C1NC(c2ccccc2)=NC1(NS(=O)(=O)c1ccccc1)C(F)(F)F` (stereo not drawn), with “inactive”. With `COc1ccc2c(c1)CCCC21NC(=O)N(CC(N)=O)C1=O` (stereo not drawn), the AC50 entry is “inactive”. On the same count and under the same terms, as for `COc1ccc2nccc(C(=O)O)c2c1`, the entry is “inactive”. The same measure, in the same setting: as for `Cc1ccc(Oc2cc(N3CCOCC3)nc(-c3ccccc3)n2)cc1`, the figure is 17.8 µM (active); as for `CCNc1ncc2nc(-c3ccc(F)cc3)c(=O)n(C)c2n1`, “inactive”; as for `Cc1noc(C)c1C(=O)N1CCC2(CCN(Cc3cc(C(F)(F)F)cc(C(F)(F)F)c3)CC2)CC1`, “inactive”. As for `Cc1cc(NC(=O)CSc2nc3ccccc3c(=O)n2CCCC(=O)NCc2ccco2)n[nH]1`, the AC50 is 4.47 µM (active).

For the compound `CCOC(=O)c1ccccc1NC(=O)/C(C)=C/C(=O)O`, the AC50 entry is “inactive”. In the case of `C=CCC(C(=O)OC)(C(=O)OC)c1ccc([N+](=O)[O-])cn1`, the AC50 result was “inactive”. Still for that read-out and setting: as for `O=C1C(=O)N(c2cccc(Cl)c2)C(c2ccccc2[N+](=O)[O-])/C1=C(\O)c1ccccc1` (stereo not drawn), the figure is 2 µM (active).

On to `COc1cccc(Cn2nnc3c(=O)[nH]c(C4CCCN(C(=O)c5ccccc5Cl)C4)nc32)c1` (stereo not drawn), for which the AC50 was 5.01 µM (active).

As for `C(/C=C/c1ccco1)=N/N1CCN(c2ccccc2)CC1`, the AC50 result was “inactive”. Same read-out and setting: as for `Cc1cc(NC(=O)CSc2nnc(-c3ccccc3)n2Cc2ccco2)no1`, the figure is 10 µM (active); as for `COCC(=O)N1CCC2(CC1)CCN(c1ncccn1)CC2`, “inactive”. On the same count and under the same terms, as for `C[C@@H](O)[C@H]1C(=O)N2C(C(=O)O)=C(S[C@@H]3CN[C@H](C(=O)N(C)C)C3)[C@H](C)[C@H]12`, the entry is “inactive”; as for `Cc1cc(C)c(C)c(S(=O)(=O)ON2C(=O)c3ccccc3C2=O)c1C`, “inactive”; as for `Oc1ccc(-c2[nH]ncc2-c2ccc(Cl)cc2)c(O)c1`, 0.794 µM (active). On the same count and under the same terms, as for `CCOC(=O)Nc1ccc2c(c1)N(C(=O)CCN1CCN(C)CC1)c1ccccc1S2`, the entry is “inactive”. `COc1ccc(CNc2ncnc3ccc(-c4c(C)noc4C)cc23)c(OC)c1`: the activity, negative = inhibition is -23.3% [at 2.29 µM]. Same read-out and setting: then `CO[C@@H]1/C=C\CC(=O)N[C@@H](C)C(=O)OC[C@@H](OC)[C@H](C)CCCC(=O)OC[C@H]1C`, with -25.9% [at 11.4 µM]. Regarding `Oc1c(Br)cc(CN(Cc2cc(Br)c(O)c(Br)c2)C2CCCCC2)cc1Br`, the AC50 is 2.51 µM (active). As to `COc1ncc2nc(-c3cccc(C#N)c3)c(=O)n(CCC#N)c2n1`, the AC50 result was “inactive”. On the same count and under the same terms, then `Cc1n[nH]c(C)c1N=Nc1cc(Cl)ccc1Cl`, with “inactive”; and `Cc1ccc(C)c(NC(=O)Cn2c([N+](=O)[O-])cnc2C)c1`, with “inactive”. In the case of `C[C@H](Cc1ccc(O)c(O)c1)[C@@H](C)Cc1ccc(O)c(O)c1`, the AC50 was 12.6 µM (active). Still for that read-out and setting: then `O=C(c1csnn1)N1CCC2(CCN(Cc3nccs3)CC2)CC1`, with “inactive”.

Consider `CCc1cc2c(nc1CC)CCN(CC/C(C)=N/O[C@@H](C)c1cc(-c3c(C)cc(C)cc3C)no1)C2`, for which the activity, negative = inhibition was 8.77% [at 11.4 µM].

On to `CC(C)C(O)(C(C)C)C(C)C`, for which the activity, negative = inhibition was -0.763% [at 11.4 µM].

For `N=C(N)SCCN`, the AC50 result is “inactive”. The same measure, in the same setting: then `Cc1cc(C(=O)NNC(=S)NC(C)c2ccccc2)c2ccccc2n1` (stereo not drawn), with 3.16 µM (active). As to `C[C@H](C[C@H](N)C(=O)O)C(=O)O`, the AC50 result was “inactive”. Turning to `Cc1cnc(CNc2ncncc2-c2c(C)noc2C)cn1`, the activity, negative = inhibition is 17.1% [at 2.29 µM]. Consider `COc1ccccc1-c1nccc(NC2CCNCC2)n1`, for which the activity, negative = inhibition was 3.9% [at 2.29 µM].

For `O=C(Cn1cnc([N+](=O)[O-])c1)NCc1ccc(F)cc1`, the AC50 result was “inactive”. On the same count and under the same terms, then `O=[N+]([O-])c1ccc(N2CCN(CCOc3nonc3-c3ccccc3)CC2)c(Cl)c1`, with 22.4 µM (active). For `Cc1c(NC(=O)CSc2nnnn2C)c(=O)n(-c2ccccc2)n1C`, the AC50 entry was “inactive”. `CN1/C(=C\C(=O)COC(=O)Cn2nnc(-c3ccccc3)n2)C(C)(C)c2ccccc21`: the half-maximal activity concentration (AC50) was 3.98 µM (active).
